Screens as filed in PubChem.
A selection: hits, their analogues and other compounds. The true share with any hit is near 1%.
PriA SSB inh: blocks PriA binding to SSB C-terminal tail. AlphaScreen SSBct-PriA binding, biotinylated peptide. inhibition, % at 33 µM. 0.6% of 430,000 active; in the data active = inhibition mostly above about 37%, no sharp cut-off; inactive = mostly below about 20%;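 also: plate controls were negative control peptide for no effect and reference peptide for full effect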
RN4220 kill: S. aureus RN4220 growth inhibition | OD600, 16 h | inhibition, % (test concentration not listed) | 0.33% of 330,000 active | AID 1259311; in the data active = inhibition above about 85%;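 also: plate controls were untreated cells for no effect and reference antibiotic for full effect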
Sa ugtP lethal: compounds lethal to S. aureus RN4220 ugtP deletion mutant. AID 1259309. 0.54% of 330,000 active. growth inhibition, % (concentration not given with the values). OD600 growth, 16 h; in the data active = growth inhibition above about 68%;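 also: plate controls were untreated wells for no effect and antibiotic for full effect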
* hit, by the source's call; nt = no result given.

SMILES	PriA SSB inh	RN4220 kill	Sa ugtP lethal
CCNc1ccc(C(=O)NN=Cc2c(C)nn(-c3ccccc3)c2N2CCCC2)cc1[N+](=O)[O-]	6	2	0
CCCC(C)C(=O)Nc1nc(C)c(-c2csc(Nc3cc(OC)ccc3OC)n2)s1 (stereo not drawn)	47*	-25	-37
CCC1(C)Cc2ccccc2-c2nc(-c3ccccc3)oc(=O)c21 (stereo not drawn)	-42	-1	85*
N#CC(=NNc1ccccc1)C(N)=S	0	nt	nt
O=[N+]([O-])c1ccc(-c2cnc(SCc3ccccc3Cl)[nH]2)cc1	39*	6	-10
CCOC(=O)c1c(NC(=O)c2cccnc2)sc(C)c1C	-17	19	-9
O=C(c1ccccc1)N1CCN(c2ccc(NCc3ccc4c(c3)OCO4)cc2)CC1	46*	17	2
O=C(CN1c2ccccc2Sc2ccccc21)NNC(=O)Nc1ccc(Cl)c(Cl)c1	5	100*	101*
COc1ccc(-c2nnc3sc(-c4ccccn4)nn23)cc1	56*	9	-8
Oc1ccc(Cl)cc1/C=C/c1ccc2cccc(O)c2n1	-3	15	27
O=C(CSc1nccn1-c1ccc(F)cc1)NCc1ccc(F)cc1	6	2	1
COc1ccc(CNCc2cc3c(cc2[N+](=O)[O-])OCO3)cc1	13	4	12
O=C(Cc1csc(Nc2ccc(F)cc2)n1)Nc1ccc2c(c1)OCCO2	6	nt	nt
Cc1cc(C)cc(C(=O)Nc2nc(-c3ccccn3)cs2)c1	92*	nt	nt
O=C(COc1ccccc1Cl)Nc1ccc(S(=O)(=O)N2CCOCC2)cc1	-11	0	1
O=C(NC(=S)Nc1ccccc1N1CCCCC1)c1ccccc1	4	-10	48
COc1cc(C(=O)Oc2c(CN3CCOCC3)cc(Cl)c3cccnc23)cc(OC)c1OC	87*	9	5
COc1cc2sc3ccc(-c4ccc5[nH]ccc5c4)cc3c(=O)c2cc1OC	-25	-4	-16
CC(CCCO)=NNc1ccc([N+](=O)[O-])cc1[N+](=O)[O-]	-1	10	14
CCOC(=O)c1c(C)sc2c1N(C(=O)CCl)c1cc(Cl)ccc1S2	-4	64	93*
Cc1ccc(Cl)cc1S(=O)(=O)NCC(c1ccc2c(c1)CCN2C)N1CCOCC1 (stereo not drawn)	18	nt	nt
C(=Cc1ccccc1)CSc1nnc(-c2ccccn2)n1Cc1ccco1	nt	10	-8
O=C(Nc1nnc([C@@H]2CCCO2)o1)c1ccc(S(=O)(=O)N2CCOCC2)cc1	-12	nt	nt
Nc1ccc(-c2ccccc2)cc1	-7	nt	nt
COc1ccc(NC(=O)c2ccc(-c3ccc(-c4noc(C)n4)cc3C)cc2)cc1N1CCN(C)CC1	39*	4	-12
SMILES	PriA SSB inh	RN4220 kill	Sa ugtP lethal
CCCNS(=O)(=O)c1cc(Cl)ccc1OC	-4	3	3
O=C(Cn1nc(S(=O)(=O)c2ccccc2)ccc1=O)Nc1ccccc1Cl	-1	nt	nt
COc1ccc(CCS(=O)(=O)Nc2ccc3c(c2)CCC(=O)N3C)cc1	-3	nt	nt
O=C(c1ccco1)c1ccc(CNS(=O)(=O)/C=C/c2ccccc2)s1	-8	nt	nt
O=C(NCc1ccccn1)C(=O)Nc1c2c(nn1-c1ccc(Cl)cc1)CSC2	0	nt	nt
Cc1noc(-c2ccc(N)cc2)n1	-2	nt	nt
Cc1cc(C(=O)NCCc2nc(C3CC3)cc(C(F)(F)F)n2)c(C)o1	13	nt	nt
COc1cc(SC)ccc1C(=O)NCCOc1ccc(Cl)cc1	-8	4	1
Cc1ccsc1C=NNc1nc(=O)[nH]nc1C	67*	5	1
Cc1ccc(-n2nc(C(=O)N3CCOCC3)cc2-c2ccc(Cl)cc2)cc1	8	-3	92*
Cc1cc(CCNC(=O)CSCc2ccccc2)on1	0	nt	nt
CCc1nc2c(sc3cccc(F)c32)c(=O)n1CC(=O)Nc1ccc2c(c1)OCCO2	-4	nt	nt
CC12CC(NC(=O)N1c1cc(F)ccc1F)c1cc(Br)ccc1O2 (stereo not drawn)	0	nt	nt
COc1ccc(OCC(=O)NCCc2ccc3c(c2)CCCN3C)cc1	71	nt	nt
CSc1ccc(Cl)c(C(=O)NCCOc2cc(C(C)C)ccc2C)c1	-24	96*	97*
Nc1nc(C2C(=O)CCCC2=O)cs1	58*	6	-3
O=S(=O)(N=C(Nc1cccc2ccccc12)c1ccc(F)cc1)c1ccccc1	10	nt	nt
O=C(Cn1cc(S(=O)(=O)c2ccccc2)c2ccccc21)NCc1ccco1	-14	nt	nt
Oc1ccc(CNc2ncccn2)c2cccnc12	76*	nt	nt
O=C(CN1CCCCC1)c1ccc(F)cc1	-6	2	-4
COCC(=O)NCCn1ncc2c(N3CCCCC3)ncnc21	8	nt	nt
O=C(Nc1nc(-c2ccccn2)cs1)c1ncc(Cl)c(Cl)c1Cl	12	-1	-16
CCc1cc(=S)n2c([nH]c3ccccc32)c1C#N	-1	74	76
